Assay outcomes from PubChem BioAssay.
CHOP inhibitor: inhibitors of CHOP induction in ER stress response; CHO-K1 CHOP-promoter luciferase, tunicamycin-induced, 15-18 h; inhibition, % at 10 µM; 3.8% of 220,000 active; AID 2732;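 active means compounds that reduced the stress-induced luciferase reporter signal by more than about 70% of percent inhibition, limit read from the data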
WT yeast gro inh: growth inhibition of WT yeast, mitochondrial fusion screen. mitochondrial fusion phenotypic screen, WT strain. inhibition, % at 10 µM. 2.1% of 190,000 active. AID 1362; in the data active means inhibition above about 58%; tested in S. cerevisiae
L major viab: Leishmania major promastigote growth inhibition; AID 1063; inhibition, % at 10 µM; 9% of 200,000 active; Leishmania major promastigotes, resazurin fluorescence viability; in the data active means inhibition above about 50%;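 further: promastigotes grown with compound for 44 hours at 28 °C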
RAM inhibit: inhibitors of the yeast RAM network; S. cerevisiae dse1pr::URA3 reporter, 5-FOA growth OD615, 2 d; analog-sensitive cbk1-as2 kinase mutant strain; inhibition, % at 50 µM; 1.8% of 190,000 active; AID 868;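 active means inhibition above a set limit, 3 SD over mean compound inhibition, cut at about 8.4% in these data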;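 further: inhibition rescues growth on 5-FOA so higher OD means more RAM inhibition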
Lmaj promast 1uM: blocks Leishmania major promastigote growth at 1 uM, repeat screen. shares compounds with L major viab. L. major promastigote growth, resazurin fluorescence, 48 h. inhibition, % at 1 µM. 13% of 1,100 active. AID 1258;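 active means inhibition above about 50% in both repeat tests, limit read from the data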
Hits are given with their value; - = inactive; . = no result shown. Rows were chosen to be rich in hits. Some 13% of all compounds tested hit in one or more screens of this group.

SMILES	CHOP inhibitor	WT yeast gro inh	L major viab	RAM inhibit	Lmaj promast 1uM
O=C(NNC(=O)C1CC1)c1cc2cc3ccccc3nc2s1	-	-	-	-	.
Cc1c(C(=O)NCC2COc3ccccc3O2)oc2ccc(S(=O)(=O)N3CC(C)CC(C)C3)cc12 (stereo unspecified)	-	-	58.6	-	-
CCC(C)Nc1nc2c(c(=O)n(C)c(=O)n2C)n1Cc1cccc(C)c1 (stereo unspecified)	-	-	83.2	-	-
C/C(=N\OCC(=O)NCC(F)(F)F)c1cc2ccccc2o1	-	-	56.3	-	-
CC1CCN(c2c(NCC3CCC(C(=O)NCc4ccccc4Cl)CC3)c(=O)c2=O)CC1 (stereo unspecified)	-	-	-	-	.
COc1ccc(C2CC(c3cccs3)=NN2C(=O)CSc2nc3ccccc3s2)cc1 (stereo unspecified)	-	-	-	-	.
COc1ccc(O[C@H]2C=C[C@@H](c3ccccc3)O[C@@H]2CO/N=C(\C)CCN2CCCCc3nc(C)c(C)cc32)cc1	-	60	84	-	-
CCN(CC)S(=O)(=O)c1ccc(N2CCCC2)c(NS(=O)(=O)c2ccc(OC)cc2)c1	-	-	-	-	.
CCN(CC)CCOc1c(C)cccc1Cl	-	-	-	-	.
CCOC(=O)C1CCCN(Cc2cn[nH]c2-c2ccc(F)cc2F)C1 (stereo unspecified)	-	-	-	-	.
CCCc1cc(-c2n[nH]c(=S)n2CC)cs1	-	-	-	-	.
Nc1ccccc1Nc1ccncc1[N+](=O)[O-]	-	-	-	-	.
Cc1nc([N+](=O)[O-])nn1C12CC3CC(CC(Cl)(C3)C1)C2	-	-	88.5	-	53.1
COC(=O)c1ccc(Sc2nnnn2-c2ccccc2)c([N+](=O)[O-])c1	-	-	99.5	-	-
Cc1c(O)ccc(/C(Cc2ccc3ccccc3n2)=N\O)c1O	-	-	59.2	-	-
COc1ccc(C2C(C(=O)Nc3cc(OC)c(OC)c(OC)c3)c3ccccc3C(=O)N2C)cc1OC (stereo unspecified)	-	-	-	-	.
CCOC(=O)c1cnc2ccc(C(=O)OC)cc2c1NCc1ccco1	-	-	-	-	.
O=C(N[C@H](C(=O)O)c1ccccc1)C1CCC(Cn2nnc3ccccc3c2=O)CC1 (stereo partly specified)	-	.	.	.	.
CCCCCCCCC[n+]1cccc2c3ccccc3ccc21	-	-	101	-	101
Cc1cc(C)c2cc(C=O)c(Cl)nc2c1	-	-	57.7	-	-
CC(SCC(=O)NC12CC3CC(CC(C3)C1)C2)C(=O)O (stereo unspecified)	-	-	55.8	-	-
N/C(=N\c1nc(CSc2ccccn2)cc(=O)[nH]1)Nc1ccc(Cl)cc1Cl	-	.	.	.	.
CCc1ccc(/C=C(\C)C(=O)c2c(C)cc(C)[nH]c2=O)cc1	-	-	-	-	.
CC(C)=C1SC(N2CCN(Cc3ccccc3)CC2)=NC1=O	-	-	-	-	.
CC(=O)Nc1cccc(Oc2cc(C#N)c(C#N)cc2N2CCCCCC2)c1	-	-	61.5	-	-
SMILES	CHOP inhibitor	WT yeast gro inh	L major viab	RAM inhibit	Lmaj promast 1uM
CCOc1ccc(NS(=O)(=O)c2ccc3c(c2)oc(=O)n3C)cc1	-	-	-	-	.
CN(C)CC(C)(C)CNC(C(=O)Nc1ccc(Cl)cc1C(F)(F)F)c1ccccc1 (stereo unspecified)	-	-	-	-	.
CCNC(=O)OCCC12CC3CC(CC(C3)C1)C2	-	-	86.2	-	-
COc1cc(C=O)ccc1OCCCOc1ccc([N+](=O)[O-])cc1	-	-	-	-	.
Cc1ccc(C(=O)NC(=C(Cl)Cl)S(=O)(=O)c2ccccc2)cc1	-	-	72.3	-	-
O=C(O)C1CCC(Cn2c(SCc3cc(=O)n4ccccc4n3)nc3ccsc3c2=O)CC1 (stereo unspecified)	-	-	-	-	.
N#Cc1cc2sc3nnc(-c4ccncc4)n3c2cc1C#N	-	-	54.3	-	-
CCOc1ccccc1N(C(=O)c1snc(C(N)=O)c1N)C(C(=O)NCCC(C)C)c1ccco1 (stereo unspecified)	-	-	-	-	.
CO/N=C(\C(=O)N[C@@H]1C(=O)N2C(C(=O)O)=C(CSc3nc(=O)c(O)nn3C)CSC12)c1csc(N)n1 (stereo partly specified)	-	.	.	.	.
C/C(CCN1CCCCc2nc(C)c(C)cc21)=N\O[C@@H](C)CN1CCCCc2nc(C)c(C)cc21	-	-	68	-	-
CCOc1ccccc1CNCc1ccc(F)cc1	-	-	53.6	-	-
Cc1cc(-c2csc(NC(=O)c3ccc(C#N)cc3)n2)c(C)n1Cc1ccccc1	-	-	-	-	.
O=S(=O)(c1ccc(S(=O)(=O)N2CCCN(Cc3ccccc3)C2)cc1)N1CCCCCC1	-	-	76	-	-
O=c1cc(-c2ccccc2)nc(SCc2ccccc2)[nH]1	-	-	-	-	.
Cc1c(C(=O)O)oc2c1/C(=N\O)CCC2	-	-	53.6	-	-
C=CCOc1ccc2c(c1)c(S(=O)(=O)c1ccc(C)cc1)cn2COC	.	-	88.0	9.9	-
Cc1cc(OCCN2CCCCC2)nc2ccccc12	-	.	89.0	-	-
CCOc1ccccc1NC(=S)N(Cc1cc2ccc(C)cc2[nH]c1=O)CC1CCCN1CC (stereo unspecified)	-	-	-	-	.
C=CCC1(O)C(=O)N2C(=C1C(=O)OCC)c1ccc3ccccc3c1CC2(C)C (stereo unspecified)	-	-	53.4	-	-
CCC1CCCCN1CC(O)Cn1c2ccccc2n2c(=O)cc(C)c(C#N)c12 (stereo unspecified)	-	-	81.5	-	-
CC(C)(C)[C@]1(O)CCN2C[C@H]3c4ccccc4CCc4cccc(c43)[C@@H]2C1	-	-	57	-	-
OCCC1CN(Cc2ccc(Oc3ncccn3)cc2)CCN1C1CCCC1 (stereo unspecified)	-	-	-	-	.
N#CC1=C(N)N(c2ncn[nH]2)C2=C(C(=O)CCC2)C1c1ccccc1 (stereo unspecified)	-	-	-	-	.
c1ccc2c(NC3CCCC3)nnc(NC3CCCC3)c2c1	-	-	97.2	-	-
CCN(CC)C(=S)Nc1ccc2nc3n(c(=O)c2c1)CCCCC3	-	-	-	-	.
SMILES	CHOP inhibitor	WT yeast gro inh	L major viab	RAM inhibit	Lmaj promast 1uM
C=CCn1c(SCC(=O)Nc2cc(C)on2)nc2sc3c(c2c1=O)CCCC3	-	-	-	-	.
OC(CC1CC12c1ccccc1-c1ncccc12)(c1ccccc1)c1ccccc1 (stereo unspecified)	-	74	69	-	-
CC1=C(C(=O)OCC2CCCO2)C(c2ccccc2)NC(=O)N1 (stereo unspecified)	-	-	-	-	.
COc1nnc(-c2ccccc2)s1	-	-	-	-	.
CCCC(=O)NC(=S)Nc1ccccc1N1CCOCC1	-	-	-	-	.
COc1ccc(C(=O)OCC(=O)c2c(N)n(C)c(=O)n(C)c2=O)cc1OC	-	-	-	-	.
Cn1cccc1C1Nc2ccccc2NC2=C1C(=O)CC(C)(C)C2 (stereo unspecified)	-	-	90.6	-	-
Cc1ccc(S(=O)(=O)N2CCC(=O)N(C(COCc3ccc(C(F)(F)F)cc3)Cc3ccccc3)CC2)cc1 (stereo unspecified)	-	-	73.3	10.0	-
O=C(c1cccs1)N1CCN(Cc2ccccc2)CC1	-	-	-	-	.
CCOC(=O)C1C(C(=O)OCC)C1(c1ccccc1)c1ccccc1 (stereo unspecified)	-	-	89.1	-	-
COCCNC(=O)CCc1c(C)nc2nc(-c3cc(OC)cc(OC)c3)nn2c1C	-	-	-	-	.
CC(C)c1nccn1S(=O)(=O)c1cccc([N+](=O)[O-])c1	-	-	52.4	-	-
Cc1occc1C(=O)Nc1nnc(C(F)(F)F)s1	-	-	-	-	.
COc1cc(-c2nc3c[n+](CC(=O)c4ccccc4)ccc3n2C)cc(OC)c1OC	-	-	-	-	.
